ChEMBL document CHEMBL1201862, “PubChem BioAssay data set” (2004)
Among all 400,000 compounds or so, about 3,700 (0.93%) were called active. About 3% were inconclusive and are not listed. This is one part of a sample in which actives are shown more often than they occur. The calls are words filed in the database; no cut-off is given here.

Target: T1, Vitamin D3 receptor (Homo sapiens) (UniProt P11473)
T1 sequence (whole entry): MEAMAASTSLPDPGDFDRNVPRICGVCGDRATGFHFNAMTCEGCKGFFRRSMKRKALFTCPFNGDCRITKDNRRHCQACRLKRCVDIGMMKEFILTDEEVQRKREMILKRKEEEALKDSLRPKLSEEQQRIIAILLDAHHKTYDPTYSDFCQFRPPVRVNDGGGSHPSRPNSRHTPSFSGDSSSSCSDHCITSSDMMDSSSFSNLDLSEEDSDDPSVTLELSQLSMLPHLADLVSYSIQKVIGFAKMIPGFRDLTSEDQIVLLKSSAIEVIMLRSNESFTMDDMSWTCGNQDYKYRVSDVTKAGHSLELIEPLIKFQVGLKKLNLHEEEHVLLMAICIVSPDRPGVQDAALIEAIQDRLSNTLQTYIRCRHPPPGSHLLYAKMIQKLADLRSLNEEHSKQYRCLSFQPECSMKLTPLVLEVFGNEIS
Test: Inhibitors of the vitamin D receptor (VDR): qHTS. [Related pubchem assays (depositor defined):AID504855]
Type: functional

SMILES	Potency
Cl[Te]1(Cl)OCCO1	3.16 µM (active)
